{
  "source": "PubChem BioAssay (NCI)",
  "note": "The panel holds about 83,000 compounds, 20% with a hit somewhere; the sample as a whole holds those more often.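 Plates (96-well) were seeded with cells, treated with compound at one concentration, and incubated for 48 hours before percent growth was determined.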 Activity calls are given as the source filed them.",
  "data": [
    {"system": "PC-3 prostate", "assay": "NCI-60 one-dose screen, 48 h (100 = growth as untreated, 0 = no growth, -100 = all killed)", "conditions": "10 µM unless noted", "experimental": "Growth inhibition of the PC-3 human tumor cell line is measured as a screen for anti-cancer activity. Cells are grown in 96 well plates and exposed to the test compound for 48 hours. Compounds are tested at a single concentration, which is 10^-5 M for most compounds. The reported endpoint is percent growth (GI% or GIPRCNT), where numbers from 0 - 100% represent growth inhibition, and numbers from -100% - 0 represent cell death. For example, a value of 40 represents 60% growth inhibition. A value of 0 means no net growth occurred over the course of the experiment. A value of -40 indicates 40% of cells at the beginning of the experiment died by the end of the experiment. A value of -100 means all cells are dead at the end of the experiment.\nNCI-60 Human Tumor Cell Lines Screen was performed using the standard one-dose NCI protocol, which is described in more detail at https://dtp.cancer.gov/discovery_development/nci-60/default.htm.\nCompounds with GIPRCNT values below 10 were considered active. Activity score was based on GIPRCNT using the following formula: […]\nScore is 0 for GIPRCNT values of 100 or above, 50 for GIPRCNT values of 0, and 100 for GIPRCNT values of -100.", "values": [
      {"smiles": "COc1ccc(-c2nnc(SCC(=O)Nc3ccc(C(=O)/C=C/c4ccc(Cl)cc4)cc3)o2)cc1OC", "growth": "84.6% (inactive)"},
      {"smiles": "Cc1ccc(-c2cn3cc([N+](=O)[O-])ccc3n2)cc1", "growth": "77.1% (inactive)"},
      {"smiles": "O=C(Cn1c2ccccc2c2ccncc21)N/N=C/c1c[nH]c2ccccc12", "growth": "78.8% (inactive)"},
      {"smiles": "NCC(=O)NS(=O)(=O)OC[C@H]1O[C@@H](n2cnc3c(N)ncnc32)[C@H](O)[C@@H]1O", "growth": "9.66% (active)"},
      {"smiles": "CNCCCOc1c(Br)cc(CCNC(=O)/C(Cc2ccc(OC)c(Br)c2)=N/O)cc1Br", "growth": "34.5% (inactive)"},
      {"smiles": "CC(C)(C)C(=O)Nc1nc2c(s1)CCc1ccn(S(=O)(=O)c3ccccc3)c1-2", "growth": "81.1% (inactive)"},
      {"smiles": "Cc1ccc[n+](CC(=O)c2cccc3ccccc23)c1", "growth": "101% (inactive)"},
      {"smiles": "COC(OC)C1(c2ccccc2)NC(=O)NC1=O", "note": "(stereo not given)", "growth": "103% (inactive)"},
      {"smiles": "c1ccc2c(c1)Oc1cccnc1-n1nccc1-2", "growth": "89.7% (inactive)"},
      {"smiles": "O=C1C(Cl)=C(Nc2cccc3cc4ccccc4nc23)C(=O)c2ccccc21", "growth": "42% (inactive)"},
      {"smiles": "Nn1c(CN2CCN(c3cc4c(cc3F)c(=O)c(C(=O)O)cn4C3CC3)CC2)n[nH]c1=S", "growth": "105% (inactive)"},
      {"smiles": "CCCCCCCCCCCCCCCC(=O)NS(=O)(=O)OC[C@H]1O[C@@H](n2cnc3c(N)ncnc32)[C@H](O)[C@@H]1O", "growth": "-52.4% (active)"},
      {"smiles": "CCN(CC)CCN1C(=O)c2c(c3c4ccccc4[nH]c3c3[nH]c4ccccc4c23)C1=O", "growth": "82.5% (inactive)"},
      {"smiles": "CC[C@@]1(O)C(=O)OCc2c1cc1n(c2=O)Cc2c-1nc1ccccc1c2/C=N/OC(C)(C)C", "growth": "23.6% (inactive)"},
      {"smiles": "COc1cc2nc(C(=O)N3CCCCC3)cc(Nc3ccccc3)c2cc1OC", "growth": "114% (inactive)"},
      {"smiles": "Oc1ccccc1/C=N/c1ccccn1", "growth": "91.4% (inactive)"},
      {"smiles": "COc1cc(C(=O)N2CCN(C(=O)c3cc(OC)c(OCc4ccccc4)cc3N)CC2)c(N)cc1OCc1ccccc1", "growth": "106% (inactive)"},
      {"smiles": "C=C1C(=O)O[C@H]2[C@H]1CC/C(COC(=O)c1ccc(Br)cc1)=C\\CC[C@@]1(C)O[C@@H]21", "growth": "20.3% (inactive)"},
      {"smiles": "CCCCNC(=O)Oc1ccc(/C(=C(/CC)Cc2ccccc2)c2ccc(OCCCN(C)C)cc2)cc1", "growth": "81.2% (inactive)"},
      {"smiles": "C=C1C(=O)O[C@H]2[C@H]1CC/C(COC(=O)c1ccccc1)=C\\CC[C@@]1(C)O[C@@H]21", "growth": "35% (inactive)"},
      {"smiles": "CC(=O)c1cc2c(c(O)c1C)C(=O)C(=O)c1c(O)cccc1-2", "growth": "-26.4% (active)"},
      {"smiles": "CC(C)(c1ccc(OCC(O)CNCc2ccco2)cc1)c1ccc(OCC(O)CNCc2ccco2)cc1", "note": "(stereo not given)", "growth": "75.6% (inactive)"},
      {"smiles": "NC(=S)NNC1CCCCC1", "growth": "87.7% (inactive)"},
      {"smiles": "COC(=O)c1oc2c(C(C)=O)c(OCCN3CCCCC3)ccc2c1C", "growth": "93.9% (inactive)"},
      {"smiles": "CS(=O)(=O)OCC(COS(C)(=O)=O)C(c1ccccc1)c1ccccc1", "growth": "97.2% (inactive)"},
      {"smiles": "CC(C)CNCC(O)COc1ccc(C(C)(C)c2ccc(OCC(O)CNCC(C)C)cc2)cc1", "note": "(stereo not given)", "growth": "47.4% (inactive)"},
      {"smiles": "COc1cc(CN(c2ccc(Cl)cc2)C2OC(=O)c3ccccc32)cc(OC)c1OC", "note": "(stereo not given)", "growth": "62.6% (inactive)"},
      {"smiles": "O=C(NCCNc1nccc(-c2c(-c3cccc(O)c3)nc3sccn23)n1)c1ccc(N2CCOCC2)c(C(F)(F)F)c1", "growth": "56.6% (inactive)"},
      {"smiles": "CC1(C)Cc2c(Br)c(Br)c(Br)c(OCC(O)CN3CCN(c4ccccn4)CC3)c2O1", "note": "(stereo not given)", "growth": "48.5% (inactive)"},
      {"smiles": "CCCCn1c(-c2cccc(OC)c2)nc2cc(OC)c(OC)cc2c1=O", "growth": "108% (inactive)"},
      {"smiles": "ClC1c2ccccc2CCc2ccccc21", "growth": "83.5% (inactive)"},
      {"smiles": "Cc1cc(NC(=O)c2cccc(C(F)(F)F)c2)ccc1-n1ccc2c(NC(=O)c3ccccc3)nccc21", "growth": "74.6% (inactive)"},
      {"smiles": "O=C(O)c1cn(C2CC2)c2cc(N3CCN(C(=O)CSc4nc(NS(=O)(=O)c5ccccc5)cc(=O)[nH]4)CC3)c(F)cc2c1=O", "growth": "85% (inactive)"},
      {"smiles": "CCC(N)(C(=O)O)c1ccc(F)cc1", "note": "(stereo not given)", "growth": "81.4% (inactive)"},
      {"smiles": "O=C(NCCNc1nccc(-c2c(-c3cccc(O)c3)nc3sccn23)n1)c1ccccc1", "growth": "68.5% (inactive)"},
      {"smiles": "CC1=C[S+](c2ccccc2)c2cccc3cc4ccccc4c1c23", "note": "(stereo not given)", "growth": "1.38% (active)"},
      {"smiles": "COc1ccc(OC)c(NCC(=O)n2nc(/C=C\\c3ccc(O)c(OC)c3)cc2/C=C\\c2ccc(O)c(OC)c2)c1", "growth": "23.2% (inactive)"},
      {"smiles": "Nc1ncnc2c1c(-c1ccc(Oc3ccccc3)cc1)nn2C[C@@H]1SSC[C@H]1O", "growth": "55.7% (inactive)"},
      {"smiles": "O=C1OC(=O)C2C3CC(c4ccccc43)C12", "note": "(stereo not given)", "growth": "92.1% (inactive)"},
      {"smiles": "CCCCNc1cc(C(=O)O)cc(S(N)(=O)=O)c1Oc1ccccc1", "growth": "95.7% (inactive)"}
    ]}
  ]
}
